Bioassay records (PubChem BioAssay)
PDI inh: blocks human protein disulfide isomerase activity | 350,000 tested, 0.052% active | PDI insulin aggregation turbidity, A650, 90 min | inhibition, % at 10 µM | P07237;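 active means mean inhibition across replicates of 30% or more, whatever share of single replicates reach that level; inconclusive means mean inhibition below 30% while every single replicate reaches 30%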
Target sequence (P07237 whole entry, looked up): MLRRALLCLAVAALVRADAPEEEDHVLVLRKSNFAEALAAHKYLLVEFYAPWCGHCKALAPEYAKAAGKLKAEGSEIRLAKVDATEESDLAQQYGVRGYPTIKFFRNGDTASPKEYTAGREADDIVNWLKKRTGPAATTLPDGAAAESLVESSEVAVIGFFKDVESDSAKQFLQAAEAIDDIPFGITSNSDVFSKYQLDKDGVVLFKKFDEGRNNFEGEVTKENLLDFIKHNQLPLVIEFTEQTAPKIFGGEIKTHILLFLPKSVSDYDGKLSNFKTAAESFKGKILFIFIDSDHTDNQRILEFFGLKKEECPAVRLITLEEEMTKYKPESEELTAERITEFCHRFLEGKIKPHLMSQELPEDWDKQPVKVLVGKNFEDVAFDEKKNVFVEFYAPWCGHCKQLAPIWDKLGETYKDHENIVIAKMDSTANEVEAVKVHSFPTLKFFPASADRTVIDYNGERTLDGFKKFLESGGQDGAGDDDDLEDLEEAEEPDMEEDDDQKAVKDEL
PglD DTNB: inhibitors of Campylobacter jejuni PglD acetyltransferase | AID 602405 | inhibition, % at 12.5 µM | 360,000 tested, 0.098% active | purified PglD enzyme, DTNB colorimetric CoA detection; in the data active means inhibition above about 16%, passing the limit was not always enough; inconclusive means no clear call, values can overlap the other calls
ALR inh: inhibitors of human sulfhydryl oxidase ALR. purified ALR, DTT oxidation, H2O2 HRP-luminol luminescence. inhibition, % (test concentration not listed). 290,000 tested, 3.8% active;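 active means mean replicate inhibition above about 79%, with every replicate also reaching it, limit read from the data; inconclusive means only one of the two criteria met; inactive means mean below limit and not every replicate reaching it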
Target sequence (P55789 whole entry, looked up): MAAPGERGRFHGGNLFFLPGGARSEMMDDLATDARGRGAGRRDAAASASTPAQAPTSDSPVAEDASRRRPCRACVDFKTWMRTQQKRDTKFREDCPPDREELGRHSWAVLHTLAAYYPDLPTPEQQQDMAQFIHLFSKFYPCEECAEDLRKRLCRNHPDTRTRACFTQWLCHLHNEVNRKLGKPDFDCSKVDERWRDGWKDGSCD
ERp5 inh: ERp5 (human) disulfide isomerase inhibition; AID 651711; Q15084; inhibition, % at 9.99 µM; ERp5 insulin aggregation, absorbance 650 nm, 90 min; 350,000 tested, 0.05% active;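 active means mean replicate inhibition above about 25%, with every replicate also reaching it, limit read from the data, passing the limit was not always enough; inconclusive means only one of those two criteria met; inactive means neither criterion met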
ARNT-TACC3 inh: ARNT/TACC3 interaction disruption. AlphaScreen His-ARNT PAS-B/GST-TACC3 binding, luminescence; TACC3 fragment carries E629A point mutation. inhibition, % at 9.99 µM. Q9Y6A5. 390,000 tested, 0.66% active. AID 623870;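 active means mean inhibition of replicates at least 50% and at least half of replicates each reaching 50%; inconclusive means half or more replicates reach 50% but mean below 50%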
CendR NRP1 mod: alters CendR peptide binding to human NRP-1; inhibition, % at 25 µM; AID 602438; FAM-RPARPAR peptide binding to NRP-1, fluorescence polarization; O14786; 360,000 tested, 0.85% active;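 active means inhibition or corrected inhibition above about 18%, plus a signal ratio from 0.5 to 1.5, limit read from the data, passing the limit was not always enough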
Large screens that a line does not name were inactive. The full list was thinned out, with hits kept by preference.

COc1cccc(CNC(=O)CSCC(=O)Nc2ccc(C)cc2)c1	ALR inh 99
Oc1ccc(/C=N/N2CCOCC2)c(O)c1O	ALR inh 98 (no result: PglD DTNB)
C[C@@H]1CN([C@H](C)CO)S(=O)(=O)c2ccc(-c3ccncc3)cc2O[C@H]1CN(C)C(=O)CC1CC1	none (no result: PDI inh, ALR inh, CendR NRP1 mod)
CCN(CC)c1ccc(/C=C2\SC(N)=NC2=O)cc1	ALR inh 99
CC(=O)Nc1ccc(-c2ccccc2)s1	none (no result: ERp5 inh)
COc1cc(/C=C/c2cc(C(=O)O)c3ccccc3n2)cc(OC)c1O	ALR inh 99 (no result: PglD DTNB)
Cc1ccc(NC2=C(Cl)C(=O)OC2OC(=O)c2ccco2)cc1C (stereo unspecified)	ALR inh 91
COCC(=O)N(C)C[C@@H]1Oc2ncc(C#CC(C)(C)O)cc2C(=O)N([C@H](C)CO)C[C@@H]1C	none (no result: PDI inh, ALR inh, CendR NRP1 mod)
C[C@](N)(Cc1ccc(O)c(O)c1)C(=O)O	none (no result: ALR inh)
Cc1cccc(S(=O)(=O)N2C[C@@H]3N[C@H](C2)C3c2ccc(-c3cccc(C#N)c3)cc2)c1 (stereo partly specified)	none (no result: PDI inh, PglD DTNB, ALR inh, ARNT-TACC3 inh, CendR NRP1 mod)
Cc1ccc(-c2nnc(Nc3ccc(O)cc3)c3ccccc23)cc1S(=O)(=O)NCCO	ALR inh 96.6
O=C(Cc1cnn(-c2ccccc2)c1)c1ccc(O)c(O)c1O	ALR inh 99.5 (no result: PglD DTNB, ERp5 inh)
COc1ccc(C(=O)C2CCCN(Cc3cnc(N4CCCC4)s3)C2)cc1OC (stereo unspecified)	ALR inh 97.6 (no result: PglD DTNB, ARNT-TACC3 inh)
CC(C)CCNC(=O)COC(=O)/C=C/c1ccc2ccccc2n1	ALR inh 96.7
O=C(Nc1ncccn1)c1cc([N+](=O)[O-])cc([N+](=O)[O-])c1	none (no result: PglD DTNB, ERp5 inh)
O=C(Nc1ccc(Oc2ccccc2)nc1)C1CCN(Cc2cccc(F)c2)CC1	CendR NRP1 mod 27.3
CCOC(=O)c1c2ccc(OCC(=O)N/N=C/c3ccc(C)cc3)cc2n2ccccc12	none (no result: PglD DTNB, ERp5 inh)
S=c1[nH]nc(CCc2ccccc2)n1Cc1ccccc1	none (no result: ERp5 inh)
COc1cccc(-c2cn(CC[C@H]3CC[C@@H](NC(=O)CC4CC4)[C@@H](CO)O3)nn2)c1	none (no result: PDI inh, ALR inh, CendR NRP1 mod)
CCOC(=O)c1c2ccc(OCC(=O)NN)cc2n2ccccc12	CendR NRP1 mod 26 (no result: PglD DTNB)
CCCN(C)C[C@H]1Oc2cc(C#Cc3ccccn3)ccc2S(=O)(=O)N([C@H](C)CO)C[C@H]1C	none (no result: PDI inh, ALR inh, CendR NRP1 mod)
CN(C)c1ccc(/C=N/OC(=O)Nc2ccccc2)cc1	ALR inh 84
COc1ccc(N2CCN(CCNC(=O)C3CC(=O)N(C4CCCC4)C3)CC2)cc1 (stereo unspecified)	ALR inh 86
CN1c2ccccc2C(C)(C)C12C=Nc1c(ccc3ccccc13)O2 (stereo unspecified)	none (no result: PglD DTNB, ERp5 inh)
S=C1NC2(CCCCCC2)NN1c1ccccc1	none (no result: PDI inh, PglD DTNB, ALR inh, ARNT-TACC3 inh, CendR NRP1 mod)
C(=C\c1ccccn1)/c1ccncc1	none
CCOC(=O)C1CCN(C2=NC(=O)/C(=C/c3ccc(OC)c(OC)c3)S2)CC1	none
Oc1ccc(-c2nnc(Nc3cccc(O)c3)c3ccccc23)cc1	ALR inh 97.5
COCC(=O)Nc1ccc2c(c1)C(=O)N(C)C[C@H](OC)[C@H](C)CN(CCc1ccccc1)[C@H](C)CO2	none (no result: PDI inh, ALR inh, CendR NRP1 mod)
COC1=C(c2ccccc2)C(=O)c2ccccc2C1=O	CendR NRP1 mod 32 (no result: PglD DTNB, ERp5 inh, ARNT-TACC3 inh)
COc1ccc(C2=Nn3c([n+](C)c4ccccc43)SC2)cc1	none (no result: PglD DTNB)
O=C1CS/C(=N/N=C\c2ccn[nH]2)N1	ALR inh 82 (no result: ARNT-TACC3 inh)
CCN(CC)c1ccc(CNc2nc3ccccc3n2C(C)C)cc1	none (no result: ALR inh)
O=C(N/N=C\c1ccc([N+](=O)[O-])o1)c1cncc(Br)c1	none
CCN1/C(=C2/SC(=S)N(NC(C)=O)C2=O)Sc2ccc(Cl)cc21	ALR inh 96
O=C(O)c1ccc(N2C(=O)CC(N3C(=O)/C(=C/c4ccc(Cl)cc4)SC3=S)C2=O)cc1 (stereo unspecified)	ALR inh 100
CC1(C)CC(=O)C2=C(C1)NC(=O)CC2c1cccc(F)c1 (stereo unspecified)	none (no result: ERp5 inh)
CCOC(=O)c1c(C)[nH]c(C(=O)C(C)OC(=O)c2ccc(NC(=O)CC#N)cc2)c1C (stereo unspecified)	ALR inh 98.7
Cc1cc(C)nc(N/N=C/c2ccccc2)n1	none (no result: PglD DTNB)
CO[C@@H]1CN(C)C(=O)c2ccc(NC(C)=O)cc2OC[C@H](C)N(Cc2ccc(F)cc2)C[C@@H]1C	none (no result: PDI inh, ALR inh, CendR NRP1 mod)
CCN(CC)c1ccc(NC(=O)c2nc3nc(C)cc(C(F)F)n3n2)cc1	ALR inh 99 (no result: PDI inh)
O=C1c2ccccc2C(=O)c2[nH]c(=O)[nH]c21	CendR NRP1 mod 28 (no result: ALR inh, ARNT-TACC3 inh)
CO[C@@H]1CN(C)C(=O)c2ccc(NC(C)=O)cc2OC[C@H](C)N(Cc2cc(F)ccc2F)C[C@@H]1C	none (no result: PDI inh, ALR inh, CendR NRP1 mod)
O=C(CN1CC(=O)Oc2ccccc21)OCC(=O)c1cccc(Br)c1	ARNT-TACC3 inh 73 (no result: ERp5 inh)
CO[C@@H]1CN(C)C(=O)c2ccc(NC(C)=O)cc2OC[C@H](C)N(CC2CC2)C[C@H]1C	none (no result: PDI inh, ALR inh, CendR NRP1 mod)
CC(C)n1c(O)c(/C=C2\C=Nc3ccccc32)sc1=Nc1ccccc1	none (no result: ALR inh, ERp5 inh)
CN(C(=O)COC(=O)c1ccccc1Nc1ccccc1)C1CCS(=O)(=O)C1 (stereo unspecified)	ALR inh 99 (no result: PglD DTNB, ERp5 inh)
COC(=O)C(C(=O)Nc1ccccc1C)C1CCCC1 (stereo unspecified)	none (no result: PglD DTNB, ERp5 inh)
O=C(NCc1ccccc1)c1cc2ccc(O)cc2oc1=O	none (no result: ALR inh)
O=C1c2ccc(Oc3ccc([N+](=O)[O-])cc3)cc2C(=O)N1c1ccncc1	none (no result: ARNT-TACC3 inh)
Cc1c(C(=O)NC2CC2)oc2ccccc12	none
COc1cccc(NC(=O)CN(C)C(=O)CN2C(=O)NC(C)(c3ccc(C)cc3)C2=O)c1 (stereo unspecified)	CendR NRP1 mod 19
Cc1ccc(NC2=C(Cl)C(=O)OC2OC(=O)c2ccco2)c(C)c1 (stereo unspecified)	ALR inh 99 (no result: ERp5 inh)
CC(=O)NC1C(=O)N=C(SCC(=O)Nc2sc3c(c2C#N)CCCCCC3)NC1=O (stereo unspecified)	ALR inh 99 (no result: PglD DTNB)
O=C1CC(c2ccc(O)c(O)c2)Oc2c1ccc(O)c2O (stereo unspecified)	ALR inh 98.5 (no result: PDI inh)
O=C(c1oc2ccccc2c1N1CCCCC1)N1CCCCC1	ALR inh 99 (no result: ERp5 inh)
Fc1ccccc1-n1cc(-c2ccccc2)[nH]c1=S	ALR inh 93
Cc1occc1C(=O)N/N=C/C=C/c1ccc(N(C)C)cc1	ALR inh 99
Cn1nnnc1SCC(=O)Nc1ccc2c(c1)OCCO2	none
